Measured values from PubChem BioAssay AID1159580 (chemical genetic matrix, 2015).
Several values for one entry are separate records, joined by “and”; a condition that tells them apart may be missing. Identical values can stand only once. Hit rate of the full screen: of about 5,500 compounds, about 2,000 (36%) were called active. Inconclusive results (about 18%) are left out. Rule as the data show it: active = normalized growth mostly below about 0.91 (no sharp cut-off); inconclusive = no clear call, values can overlap the other calls; inactive = mostly above about 0.92. Some of the results follow.

Assay: chemical genetic growth profiling, strain panel (AID 1159580);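 also: tested at 20 µM; growth read once vehicle control cultures reached saturation at 30 °C; 1 = growth at the plate median or of vehicle wells; lower values mean less growth of the strain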
Conditions: S. cerevisiae deletion strains, growth OD

Measured: normalized growth

C[C@H]1[C@H](C)CC[C@]2(C(=O)O)CC[C@]3(C)C(=CCC4[C@@]5(C)C[C@@H](O)[C@H](O)[C@@](C)(CO)C5[C@H](O)C[C@]43C)[C@H]12 (some centres not stated)
active: locus YAL013W, strain DEP1, stronger effect = lower value 0.769 | locus YDL192W, strain arf1, stronger effect = lower value 0.91 | locus YDR137W, strain rgp1, stronger effect = lower value 0.794 | locus YDR159W, strain sac3, stronger effect = lower value 0.854 | locus YDR195W, strain ref2 0.84 | locus YDR388W, stronger effect = lower value 0.911 | locus YER155C, strain BEM2 (second series), stronger effect = lower value 0.863 | locus YGL086W, strain mad1, stronger effect = lower value 1.18 [resistant] | locus YGL240W, strain doc1, stronger effect = lower value 0.886
0.944 (inactive) and 0.792 (active): locus YJL095W, strain BCK1, stronger effect = lower value
inactive: locus YAL021C, strain ccr4, stronger effect = lower value 1.01 | locus YAL026C, strain drs2, stronger effect = lower value 0.963 | locus YAL030W, strain snc1, stronger effect = lower value 0.973 | locus YBL061C, strain skt5, stronger effect = lower value 0.952 | locus YBR009C, strain hhf1, stronger effect = lower value 0.936 | locus YBR021W, strain FUR4, stronger effect = lower value 0.957 | locus YBR023C, strain chs3, stronger effect = lower value 0.942 | locus YBR171W, strain sec66, stronger effect = lower value 0.951 | locus YBR229C, strain ROT2, stronger effect = lower value 0.987 | locus YBR231C, strain swc5, stronger effect = lower value 0.953 | locus YBR279W, strain paf1, stronger effect = lower value 0.948 | locus YCL011C, strain gbp2, stronger effect = lower value 0.968 | locus YCL016C, strain dcc1, stronger effect = lower value 0.956 | locus YCL029C, strain bik1, stronger effect = lower value 0.981 | locus YCL061C, strain MRC1, stronger effect = lower value 0.971 | locus YCL069W, strain vba3, stronger effect = lower value 0.973 | locus YCR088W, strain abp1, stronger effect = lower value 0.961 | locus YDL005C, strain med2, stronger effect = lower value 0.948 | locus YDL035C, strain GPR1, stronger effect = lower value 0.972 | locus YDL040C, strain nat1, stronger effect = lower value 0.965 | locus YDL074C, strain BRE1, stronger effect = lower value 0.895 | locus YDL101C, strain DUN1, stronger effect = lower value 0.973 | locus YDL185W, strain tfp1, stronger effect = lower value 1.01 | locus YDR001C, strain nth1, stronger effect = lower value 0.969 | locus YDR069C, strain doa4, stronger effect = lower value 0.936 | locus YDR101C, strain arx1, stronger effect = lower value 0.967 | locus YDR150W, strain NUM1, stronger effect = lower value 0.996 | locus YDR162C, strain NBP2, stronger effect = lower value 0.954 | locus YDR297W, strain sur2, stronger effect = lower value 0.96 | locus YDR318W, strain mcm21, stronger effect = lower value 0.982 | locus YDR334W, strain swr1, stronger effect = lower value 0.978 | locus YDR335W, strain msn5, stronger effect = lower value 0.967 | locus YDR392W, strain spt3, stronger effect = lower value 0.916 | locus YDR502C, strain sam2, stronger effect = lower value 0.937 | locus YEL003W, strain gim4, stronger effect = lower value 0.954 | locus YEL037C, strain rad23, stronger effect = lower value 0.969 | locus YEL061C, strain CIN8 (second series), stronger effect = lower value 0.955 | locus YEL061C, strain CIN8, stronger effect = lower value 0.961 | locus YER015W, strain faa2, stronger effect = lower value 0.959 | locus YER016W, strain bim1, stronger effect = lower value 0.971 | locus YER110C, stronger effect = lower value 0.978 | locus YER111C, strain swi4, stronger effect = lower value 0.955 | locus YER155C, strain BEM2, stronger effect = lower value 0.985 | locus YER167W, strain BCK2, stronger effect = lower value 0.977 | locus YFR010W, strain ubp6, stronger effect = lower value 0.938 | locus YGL078C, strain dbp3, stronger effect = lower value 0.939 | locus YGL167C, strain pmr1, stronger effect = lower value 0.962 | locus YGL173C, strain kem1, stronger effect = lower value 0.949 | locus YGL227W, strain vid30, stronger effect = lower value 0.975 | locus YGL248W, strain PDE1, stronger effect = lower value 0.994 | locus YGL253W, strain hxk2, stronger effect = lower value 0.971 | locus YGR135W, strain pre9, stronger effect = lower value 0.943 | locus YGR252W, strain gcn5, stronger effect = lower value 0.849 | locus YHR013C, strain ard1, stronger effect = lower value 1.03 | locus YHR027C, strain rpn1, stronger effect = lower value 0.974 | locus YHR030C, strain SLT2, stronger effect = lower value 1 and 0.976 | locus YHR079C, strain IRE1 (second series), stronger effect = lower value 0.968 | locus YHR079C, strain IRE1, stronger effect = lower value 0.979 | locus YHR094C, strain hxt1, stronger effect = lower value 0.977 | locus YHR129C, strain ARP1, stronger effect = lower value 0.998 | locus YHR142W, strain chs7, stronger effect = lower value 0.949 | locus YHR200W, strain rpn10, stronger effect = lower value 0.944 | locus YIL066C, strain RNR3, stronger effect = lower value 0.985 | locus YIL073C, strain SPO22, stronger effect = lower value 1.02 | locus YIL125W, strain kgd1, stronger effect = lower value 0.947 | locus YIR030C, strain dcg1, stronger effect = lower value 0.971 | locus YJL092W, strain hpr5, stronger effect = lower value 0.963 | locus YJL095W, strain BCK1 (second series), stronger effect = lower value 0.972 | locus YJL115W, strain asf1, stronger effect = lower value 0.967 | locus YJL129C, strain trk1, stronger effect = lower value 0.937 | locus YJL134W, strain LCB3, stronger effect = lower value 0.991 | locus YJL154C, strain vps35, stronger effect = lower value 0.968 | locus YJL164C, strain tpk1, stronger effect = lower value 0.944 | locus YJL166W, strain qcr8, stronger effect = lower value 0.948 | locus YJL168C, strain set2, stronger effect = lower value 0.982 | locus YJL187C, strain SWE1 (second series), stronger effect = lower value 0.959 | locus YJR043C, strain POL32, stronger effect = lower value 0.985
